Source: PubChem
Pol eta inh-1: inhibitors of human DNA polymerase eta | Q9Y253 | recombinant Pol eta, fluorescent DNA replication assay | Potency, µM (series often up to 114 µM), inactives show at the top dose activity change, negative = inhibition, hits mostly inhibitors | hit rate 1.2% among 390,000 | AID 588591; note: % is set by controls: 0 for no effect and ±100 for the full control effect
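Fluorescent replication assay: 50 nM final substrate added after a 15 min room-temperature compound preincubation with 10 nM enzyme. Signal taken at 0 min and again at 10 min.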
POLI inh: inhibitors of human DNA polymerase iota. Q9UNA4. Pol iota fluorescent replication assay, 10 min. Potency, µM (top dose mostly 115 µM), inactives show at the top dose activity, negative = inhibition, actives largely listed as inhibitors. hit rate 1% among 390,000
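Fluorescent replication assay read twice, at 0 min and 10 min after adding 50 nM (final) substrate. Enzyme (10 nM) and compounds were first incubated 15 min at room temperature; enzyme-free buffer wells were negative controls.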
Pol beta inh: blocks human DNA polymerase beta activity. P06746. Pol beta primer extension/strand displacement, fluorescence kinetic. Potency, µM (titrated, usually from 114 µM), inactives show at the top dose activity change, negative = inhibition, actives largely listed as inhibitors. hit rate 1.3% among 340,000. AID 485314; note: % is set by controls: 0 for no effect and ±100 for the full control effect
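Enzyme-only controls used 10 nM Pol beta; buffer lacking enzyme served as negative control. Compound preincubated 15 min, then 50 nM substrate added; 0 and 10 min reads at room temperature.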
Pol kappa inh-1: inhibitors of human DNA polymerase kappa | Q9UBT6 | purified Pol kappa, fluorescent DNA synthesis assay, 10 min | Potency, µM (highest dose often 107 µM), for the others: top-dose activity, negative = inhibition, usual class: inhibitors | hit rate 0.53% among 400,000 | AID 588579; note: % is set by controls: 0 for no effect and ±100 for the full control effect
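Kinetic fluorescence readout at 0 and 10 min followed reaction start with substrate at 50 nM final. Beforehand, enzyme (10 nM Pol kappa) stood 15 min with compound at room temperature; buffer-only wells were negative controls.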
FEN1 inh: inhibitors of human flap endonuclease 1; hit rate 0.35% among 390,000; Potency, µM (series often up to 114 µM), without a hit: top-dose activity change, negative = inhibition, actives largely listed as inhibitors; P39748; Recombinant FEN1 flap cleavage, fluorescence, 15 min; note: % is set by controls: 0 for no effect and ±100 for the full control effect; nearly all actives have a fitted effect of over 65% in size
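Reaction started by adding substrate (50 nM final) to 10 nM enzyme after 15 min room-temperature compound preincubation. Reads at 0 and 15 min, with data normalized and fitted to a four-parameter Hill equation.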
WRN helicase inh: blocks human WRN helicase; Q14191; WRN helicase unwinding, fluorescent forked duplex, kinetic; Potency, µM (top dose mostly 114 µM), for the others: at the highest dose activity change, negative = inhibition, actives largely listed as inhibitors; hit rate 0.46% among 360,000; note: % is set by controls: 0 for no effect and ±100 for the full control effect; nearly all actives have a fitted effect of over 55% in size
Target sequence (Q14191 whole entry, looked up): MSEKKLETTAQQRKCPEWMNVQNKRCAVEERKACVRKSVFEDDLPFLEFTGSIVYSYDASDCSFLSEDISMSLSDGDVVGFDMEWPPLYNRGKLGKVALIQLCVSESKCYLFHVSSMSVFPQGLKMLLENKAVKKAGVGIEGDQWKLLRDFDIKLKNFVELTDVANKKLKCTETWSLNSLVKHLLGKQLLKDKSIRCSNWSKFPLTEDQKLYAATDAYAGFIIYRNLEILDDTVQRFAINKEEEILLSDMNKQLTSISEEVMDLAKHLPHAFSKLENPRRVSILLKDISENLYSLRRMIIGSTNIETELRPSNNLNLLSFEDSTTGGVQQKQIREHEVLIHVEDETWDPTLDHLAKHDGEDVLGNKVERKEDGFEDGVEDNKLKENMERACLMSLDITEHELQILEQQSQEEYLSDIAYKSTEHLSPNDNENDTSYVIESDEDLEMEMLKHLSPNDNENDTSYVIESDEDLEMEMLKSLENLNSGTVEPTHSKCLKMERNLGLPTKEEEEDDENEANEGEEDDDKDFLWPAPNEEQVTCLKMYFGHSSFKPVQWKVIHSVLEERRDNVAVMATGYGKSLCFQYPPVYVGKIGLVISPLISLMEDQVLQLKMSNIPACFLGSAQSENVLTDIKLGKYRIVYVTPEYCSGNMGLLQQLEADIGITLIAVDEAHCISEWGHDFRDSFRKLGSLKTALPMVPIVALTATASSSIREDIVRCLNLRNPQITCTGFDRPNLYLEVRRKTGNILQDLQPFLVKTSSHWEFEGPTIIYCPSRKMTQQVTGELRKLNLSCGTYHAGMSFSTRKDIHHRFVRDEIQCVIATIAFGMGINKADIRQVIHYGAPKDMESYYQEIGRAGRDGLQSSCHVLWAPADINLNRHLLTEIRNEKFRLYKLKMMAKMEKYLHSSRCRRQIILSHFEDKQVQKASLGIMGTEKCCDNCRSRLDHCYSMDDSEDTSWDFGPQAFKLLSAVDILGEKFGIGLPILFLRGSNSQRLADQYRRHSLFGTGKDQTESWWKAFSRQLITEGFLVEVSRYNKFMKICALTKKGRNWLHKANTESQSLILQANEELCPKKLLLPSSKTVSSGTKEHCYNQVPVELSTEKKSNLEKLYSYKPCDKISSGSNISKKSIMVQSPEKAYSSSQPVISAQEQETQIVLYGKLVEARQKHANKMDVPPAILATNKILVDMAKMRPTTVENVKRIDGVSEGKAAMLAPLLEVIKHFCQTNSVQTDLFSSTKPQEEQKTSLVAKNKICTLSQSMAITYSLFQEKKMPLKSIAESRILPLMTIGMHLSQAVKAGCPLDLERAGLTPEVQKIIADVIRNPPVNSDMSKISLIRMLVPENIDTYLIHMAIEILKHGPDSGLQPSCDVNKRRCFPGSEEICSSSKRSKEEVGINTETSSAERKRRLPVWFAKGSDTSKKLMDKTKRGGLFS
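Kinetic fluorescence helicase assay: unwinding of a quenched forked DNA duplex (100 nM final) with 2 mM ATP final raises red fluorescence (525/598 nm). Compounds sat 15 min at room temperature with 20 nM WRN beforehand.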
Pol kappa inh-2: Pol kappa (human) inhibition, cherry-pick confirmation; shares compounds with Pol eta inh-1; purified Pol-kappa, fluorescent strand-displacement substrate; Potency, µM, actives largely listed as inhibitors; hit rate 76% among 920; AID 720501
Pol eta inh-2: confirmation of human DNA polymerase eta inhibitors; hit rate 64% among 2,600; shares compounds with Pol eta inh-1; AID 720502; Potency, µM, most hits filed as inhibitors; Pol eta primer extension, TAMRA/BHQ fluorescence, 10 min
* = called active by the depositor; [ ] = remark or other dose. Only some compounds are listed: those with a hit (about 2.4% of all), similar ones and a draw of the others. Calls come from the whole dose curve; as a rule, active = well fitted curve in the direction sought with a large enough effect; inconclusive = small, poorly fitted or top-dose-only effect, or another doubt; inactive = no such curve, though single readings can be large; an effect the other way counts as inactive or inconclusive. Potency is the fitted concentration of half-maximal effect.

`Cc1n[nH]c(C)c1Sc1ccccc1[N+](=O)[O-]` gave Pol eta inh-1 -21.2%, POLI inh 107.6%, Pol beta inh -26.6%, Pol kappa inh-1 -9.0%, FEN1 inh -2.1% and WRN helicase inh -6.1%.
For CC[C@H](C)[C@H](NC(=O)[C@H](Cc1ccc(O)cc1)NC(=O)[C@@H](NC(=O)[C@H](CCCN=C(N)N)NC(=O)[C@@H](N)CC(=O)O)C(C)C)C(=O)N[C@@H](Cc1cnc[nH]1)C(=O)N1CCC[C@H]1C(=O)O the results were Pol kappa inh-1 8.9%[60.1 µM].
COc1cc(OC)cc(C(=O)OCC(=O)c2cc(C)n(CC3CCCO3)c2C)c1 (stereo not drawn) was read as Pol eta inh-1 -12.6%, POLI inh 12.3%, Pol kappa inh-1 -8.3%, FEN1 inh -24.7% and WRN helicase inh -3.9%.
For CCc1c(C)sc(NC(=O)CC#N)c1C#N the results were Pol eta inh-1 22.4µM*, POLI inh 44.7µM*, Pol beta inh inconclusive, Pol kappa inh-1 inconclusive, FEN1 inh inconclusive, WRN helicase inh inconclusive and Pol eta inh-2 inconclusive.
For COc1cc(/C=N/NC(=O)C(Cc2c[nH]c3ccccc23)NC(=O)OCc2ccccc2)cc([N+](=O)[O-])c1O (stereo not drawn) the results were Pol eta inh-1 20µM*, POLI inh inconclusive, Pol beta inh 50.1µM*, Pol kappa inh-1 inconclusive, FEN1 inh -16.3%, WRN helicase inh inconclusive and Pol eta inh-2 inconclusive.
Screening O=C(CCc1ccc(O)cc1)c1c(O)cc(O)cc1O[C@H]1OC(CO)C(O)C(O)C1O (stereo partly drawn) returned Pol kappa inh-1 -11.8%[60.1 µM].
`O=C(CCS(=O)(=O)c1ccccc1)Nc1ccc(-c2nc3ccccc3s2)c(O)c1` gave Pol eta inh-1 -8.1%, POLI inh 10.8%, Pol beta inh 5.0%, Pol kappa inh-1 -5.5%, FEN1 inh 8.4% and WRN helicase inh -1.9%.
CCN(CC)S(=O)(=O)c1ccc(/C=C/C(=O)OCC(=O)NCc2ccco2)cc1 was read as Pol eta inh-1 15.8µM*, POLI inh 35.5µM*, Pol kappa inh-1 inconclusive, FEN1 inh -5.0%, WRN helicase inh inconclusive, Pol kappa inh-2 42.3* and Pol eta inh-2 inconclusive.
`O=C(O)c1ccc2c(=O)n3cc(C(=O)c4ccccc4O)cc(Cl)c3nc2c1` gave Pol eta inh-1 8.91µM*, POLI inh inconclusive, Pol beta inh inconclusive, Pol kappa inh-1 -51.2%, FEN1 inh 35.5µM*, WRN helicase inh -35.0% and Pol eta inh-2 12*.
For Nc1nc(NCc2ccc(Cl)c(Cl)c2)c2[nH]cnc2n1 the results were POLI inh 55.0%, Pol kappa inh-1 -0.6% and FEN1 inh -5.7%.
For Cc1nc2ccc(-c3nc4ccc(N)cc4[nH]3)cc2[nH]1 the results were Pol eta inh-1 inconclusive, POLI inh 17.8µM*, Pol beta inh 12.6µM*, Pol kappa inh-1 50.1µM*, FEN1 inh 35.5µM*, WRN helicase inh inconclusive and Pol kappa inh-2 inconclusive.
Cc1cccc(/C=C/C(=O)c2cc(Br)ccc(=O)c2O)c1 was read as Pol eta inh-1 31.6µM*, POLI inh 0.891µM*, Pol beta inh inconclusive, Pol kappa inh-1 inconclusive, FEN1 inh inconclusive, WRN helicase inh inconclusive and Pol eta inh-2 inconclusive.
O=C(Cn1cc(C(=O)C2CC2)c2ccccc21)Nc1ccc(Br)cc1 was read as Pol eta inh-1 3.7%, POLI inh 1.5%, Pol beta inh -23.8%, Pol kappa inh-1 -12.4% and FEN1 inh 13.3%.
